± gives the uncertainty stated by the source.
Test system: Candida albicans SNY425 biofilm
Experiment: biofilm OD600 with compound plus antifungal (OD600 (absorbance)); higher = more biofilm remaining
[1] = assay detail: disruption of 24-h mature biofilm (compound + antifungal for a second 24 h)
[2] = assay detail: sustained inhibition (compound + antifungal during 90-min adherence and 24-h growth)

Row | SMILES | biofilm OD600 [1] | biofilm OD600 [2]
1 | NCCCC[C@H](N[C@@H](CCc1ccccc1)C(=O)O)C(=O)N1CCC[C@H]1C(=O)O [Lisinopril] + CC[C@H](C)C[C@H](C)CCCCCCCCC(=O)N[C@H]1C[C@@H](O)[C@@H](NCCN)NC(=O)[C@@H]2[C@@H](O)CCN2C(=O)[C@H]([C@H](O)CCN)NC(=O)[C@H]([C@H](O)[C@@H](O)c2ccc(O)cc2)NC(=O)[C@@H]2C[C@@H](O)CN2C(=O)[C@H]([C@@H](C)O)NC1=O [caspofungin] (first compound 12.5 µM) | 0.258 ± 0.011 | 0.178 ± 0.023
2 | COC(=O)N[C@H](C(=O)N[C@@H](Cc1ccccc1)[C@@H](O)CN(Cc1ccc(-c2ccccn2)cc1)NC(=O)[C@@H](NC(=O)OC)C(C)(C)C)C(C)(C)C [atazanavir] + CC[C@H](C)C[C@H](C)CCCCCCCCC(=O)N[C@H]1C[C@@H](O)[C@@H](NCCN)NC(=O)[C@@H]2[C@@H](O)CCN2C(=O)[C@H]([C@H](O)CCN)NC(=O)[C@H]([C@H](O)[C@@H](O)c2ccc(O)cc2)NC(=O)[C@@H]2C[C@@H](O)CN2C(=O)[C@H]([C@@H](C)O)NC1=O [caspofungin] (first compound 12.5 µM) | 0.203 ± 0.0059 | 0.201 ± 0.013
3 | COC(=O)N[C@H](C(=O)N[C@@H](Cc1ccccc1)[C@@H](O)CN(Cc1ccc(-c2ccccn2)cc1)NC(=O)[C@@H](NC(=O)OC)C(C)(C)C)C(C)(C)C [atazanavir] + C[C@@H]1[C@H](O)[C@@H](C)/C=C/C=C/C=C/C=C/C=C/C=C/C=C/[C@H](O[C@@H]2O[C@H](C)[C@@H](O)[C@H](N)[C@@H]2O)C[C@@H]2O[C@](O)(C[C@@H](O)C[C@@H](O)[C@H](O)CC[C@@H](O)C[C@@H](O)CC(=O)O[C@H]1C)C[C@H](O)[C@H]2C(=O)O [amphotericin B] (first compound 12.5 µM) | 0.286 ± 0.013 | 0.213 ± 0.0068
